# Test results taken from the supplement of paper PMC12350171.
# Where a name gives a salt, the structure may show the parent alone. Unmarked numbers belong to inactive results.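 Rule for the calls: active = AUC significantly below DMSO controls by Student t-fit with adjusted P under 0.01; inactive = not significantly reduced.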
# Test system: Haemophilus parainfluenzae
# Assay: growth AUC normalised to DMSO control (fraction of control); higher = less growth inhibition, active = hit call of the paper
# Details: 20 µM
# Outline: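 Three biological replicates were carried out, with OD578 read hourly for 24 h. Before inoculation at a starting OD578 of 0.01, pathogens were passaged anaerobically twice; plates were pre-reduced mGAM containing 20 μM compound and 1% DMSO, sealed with breathable membranes, and the Haemophilus parainfluenzae medium carried added hemin and NAD. Area under each growth curve was calculated by the trapezoidal rule up to the exponential-to-stationary transition and normalised to DMSO controls on the same plate.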
row,Compound,growth AUC normalised to DMSO control
1,C[C@H]1O[C@H](O[C@H]2[C@H](O)[C@@H](O)[C@@H](O[C@@H]([C@H](O)[C@@H](O)C=O)[C@H](O)CO)O[C@@H]2CO)[C@H](O)[C@@H](O)[C@@H]1N[C@H]1C=C(CO)[C@@H](O)[C@H](O)[C@H]1O [Acarbose],1.02
2,CN(N=O)C(=O)N[C@H]1C(O)O[C@H](CO)[C@@H](O)[C@@H]1O (mixture of isomers) [Streptozotocin],0.172 (active)
3,CC(N)CCCC(C)(C)O (stereo not given) [Heptaminol hydrochloride],1.02
4,CCCCC1(COC(=O)CCC(=O)O)C(=O)N(c2ccccc2)N(c2ccccc2)C1=O [Suxibuzone],0.995
5,O=C1NCC2(CCN(CCc3ccccc3)CC2)O1 [Fenspiride hydrochloride],0.967
6,CCCCOc1ccc(C(=O)CCN2CCCCC2)cc1 [Dyclonine hydrochloride],0.921
7,CCCCNc1c(C(=O)OCC)c(C)nc2c1cnn2CC [Tracazolate hydrochloride],1.04
8,COc1ccc(-c2cc(=O)c3c(O)cc(O[C@@H]4O[C@H](CO[C@@H]5O[C@@H](C)[C@H](O)[C@@H](O)[C@H]5O)[C@@H](O)[C@H](O)[C@H]4O)cc3o2)cc1O [Diosmin],0.784
9,COC(=O)C1=C(C)NC(C)=C(C(=O)OC)C1c1ccccc1[N+](=O)[O-] [Nifedipine],0.998
10,COc1ccc(C(=O)NCc2cccnc2)cc1C(=O)NCc1cccnc1 [Picotamide monohydrate],0.997
